Several values for one entry are separate records, joined by “and”; a condition that tells them apart may be missing. Identical values can stand only once. Inconclusive results are not listed. Activity calls are given as the source filed them. Calls come from the whole dose curve; as a rule, active = well fitted cell-killing curve with a large enough effect in the repeat runs; inconclusive = weak or mixed curves, or effect the other way; inactive = no such curve, though single readings can be large or run the other way.
assay: qHTS assay for identifying genotoxic compounds that show differential cytotoxicity against isogenic chicken DT40 cell lines with known DNA damage response pathways - Rev3 mutant cell line (AID 743014); settings: chicken DT40 Rev3-/- viability, CellTiter-Glo, 40 h; series mostly up to 68.4 µM; note: nearly all actives have a fitted effect of over 55% in size
Potency is the fitted concentration of half-maximal effect.

Structure (SMILES) | Potency
CC(C)N1C(=O)N(c2ccccc2)CSC1=NC(C)(C)C | 19.3 µM (active)
OC(c1ccc(Cl)cc1)(c1ccc(Cl)cc1)C(Cl)(Cl)Cl | 48.6 µM (active)
CC(=O)/C=C/c1ccc2c(c1)OCO2 | 68.9 µM (active)
Oc1ccc(C2(c3ccc(O)cc3)c3ccccc3-c3ccccc32)cc1 | 43.3 µM (active)
C[C@]12CC[C@H]3[C@@H](CCC4=CC(=O)CC[C@@]43C)[C@@H]1CC[C@@H]2O | 30.4 µM (active)
CC(C)(C)c1cc([N+](=O)[O-])cc(C(C)(C)C)c1O | 10.9 µM (active)
CCOP(=O)(NC(C)C)Oc1ccc(SC)c(C)c1 (stereo not given) | 18.8 µM (active)
CC[C@H](C)[C@H]1O[C@]2(C=C[C@@H]1C)C[C@@H]1C[C@@H](C/C=C(\C)[C@@H](O[C@H]3C[C@H](OC)[C@@H](O[C@H]4C[C@H](OC)[C@@H](O)[C@H](C)O4)[C@H](C)O3)[C@@H](C)/C=C/C=C3\CO[C@@H]4[C@H](O)C(C)=C[C@@H](C(=O)O1)[C@]34O)O2 | 21.1 µM (active) and 10.2 µM (active)
Cc1cc(SCc2sc(-c3ccc(C(F)(F)F)c(F)c3)nc2C)ccc1OCC(=O)O | 34.4 µM (active)
O=C(CCl)Nc1ccccc1 | 10.9 µM (active)
O=C(Nc1ccc2[nH]ccc2c1)c1cc2cc(F)ccc2n1Cc1cccc(F)c1 | 27.3 µM (active)
O=C(CCl)C(Cl)Cl | 0.692 µM (active)
CCCCCCCCCCCCCCC(Br)C(=O)O (stereo not given) | 24.3 µM (active)
O=c1ssc(Cl)c1Cl | 2.17 µM (active)
CC(=O)[O-].CC(=O)[O-].O.O.[Cd+2] | 67.6 µM (active)
Oc1ccc(C2(c3ccc(O)cc3)CCCCC2)cc1 | 65 µM (active)
Oc1cc(Cl)c(Cl)c(Cl)c1 | inactive
COC12CC[C@@]3(C[C@@H]1C(C)(O)C(C)(C)C)[C@H]1Cc4ccc(O)c5c4[C@@]3(CCN1CC1CC1)[C@H]2O5 (stereo not given in full) | 60.7 µM (active)
CS(=O)(=O)c1ccc(C(=O)C2C(=O)CCCC2=O)c([N+](=O)[O-])c1 | 44 µM (active)
CC(C)(C)C(O)/C(=C\c1ccc(Cl)cc1Cl)n1cncn1 (stereo not given) | 18.6 µM (active)
C=CC(=O)OCCCCOC(=O)C=C | 27.3 µM (active)
CCCCCCCCCCCCBr | 13.7 µM (active)
ClC1=C(Cl)[C@]2(Cl)[C@@H]3[C@@H]4C[C@@H]([C@H]5O[C@@H]45)[C@@H]3[C@@]1(Cl)C2(Cl)Cl | 14.5 µM (active)
C1CCC2CCCCC2C1 (stereo not given) | inactive
COc1ccc(N)cc1N | 3.98 µM (active) and 5.87 µM (active)
CC(C)C1CCC(Cc2ccc(Cl)cc2)C1(O)Cn1cncn1 (stereo not given) | 13.5 µM (active)
Clc1ccc(COC(Cn2ccnc2)c2ccc(Cl)cc2Cl)cc1 (stereo not given) | 16.8 µM (active) and 12.8 µM (active) and 9.65 µM (active)
N#CCCC(Br)(C#N)CBr (stereo not given) | 6.11 µM (active)
CCOCCOC(C)=O | inactive
CCOc1cc(C(C)(C)C)ccc1C1COC(c2c(F)cccc2F)=N1 (stereo not given) | 23.4 µM (active)
